# Compound activity (PubChem BioAssay)
# RORg inh – blocks mouse ROR gamma transcriptional activity. P51450. Drosophila S2 Gal4-RORgamma UAS-luciferase reporter, 20 h. Potency, µM (highest dose often 53.6 µM), for the others: top-dose activity change, negative = inhibition, usual class: inhibitors. hit rate 5.4% among 310,000; further: on the % scale 0 is the no-effect control and ±100 the full control effect; nearly all actives have a fitted effect of over 60% in size
# Target sequence (P51450 whole entry, looked up, the tested form may be a part): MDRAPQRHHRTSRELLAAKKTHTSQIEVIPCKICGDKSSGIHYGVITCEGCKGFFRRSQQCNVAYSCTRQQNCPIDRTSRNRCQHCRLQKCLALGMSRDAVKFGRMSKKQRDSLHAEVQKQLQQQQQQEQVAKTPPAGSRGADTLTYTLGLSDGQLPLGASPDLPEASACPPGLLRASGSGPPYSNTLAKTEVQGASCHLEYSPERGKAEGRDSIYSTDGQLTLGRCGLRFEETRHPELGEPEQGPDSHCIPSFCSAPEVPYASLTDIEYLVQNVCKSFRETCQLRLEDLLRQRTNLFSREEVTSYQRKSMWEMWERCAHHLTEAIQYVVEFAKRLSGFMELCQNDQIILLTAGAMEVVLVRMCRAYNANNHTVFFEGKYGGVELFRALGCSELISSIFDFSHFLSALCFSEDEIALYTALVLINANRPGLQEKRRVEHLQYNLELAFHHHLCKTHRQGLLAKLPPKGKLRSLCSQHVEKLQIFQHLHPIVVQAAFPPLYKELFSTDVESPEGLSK
#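 A Gal4/UAS one-hybrid system in insect cells: metallothionein-promoter Gal4–ROR gamma fusion plus Photinus luciferase reporter. Copper sulfate 700 uM final, 20 hr ambient incubation, luminescent detection after 10 min with reagent.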
# HepG2 tox – counter-screen for TGF-b inhibitors: cytotoxicity in HepG2 cells; HepG2 CAGA-GFP viability, ATP luminescence, 18 h; Potency, µM (top dose mostly 46.1 µM), for the others: top-dose activity change, negative = cytotoxicity, usual class: cytotoxic; hit rate 0.76% among 410,000; AID 588856
#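 HepG2 CAGA-GFP cells (1000/well, DMEM with 1% FBS) received compound, then TGF-beta at 500 pg/mL final, and were incubated 18 hours at 37 degrees C. Viability was read by CellTiter-Glo luminescence. Media-only wells were set as complete cell-killing and DMSO as no toxicity.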
# VP16 counter – inhibits Gal4-VP16 luciferase reporter, ROR gamma counter-screen. Drosophila S2 Gal4-VP16 UAS-luciferase, luminescence, 20 h. Potency, µM (doses to about 53.6 µM), for the others: at the top dose activity, negative = inhibition, most hits filed as inhibitors. hit rate 3.5% among 310,000. AID 2546;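 further: Gal4-VP16 expression switched on by copper sulfate through the metallothionein promoter; on the % scale 0 is the no-effect control and ±100 the full control effect; nearly all actives have a fitted effect of over 50% in size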
# ATXN viability – viability counter-screen for ATXN expression inhibitors. S2 cells (HEK-293 line with an ATXN2-luciferase reporter) viability, CellTiter-Fluor protease fluorescence, 24 h. Potency, µM (highest dose often 56.7 µM), usual class: cytotoxic. hit rate 0.49% among 400,000; further: nearly all actives have a fitted effect of over 40% in size
# TGFb inhibitor – inhibitors of TGF-b signaling; HepG2 CAGA-GFP TGF-b/SMAD3 reporter, GFP fluorescence, 18 h; TGF-beta stimulated, 500 pg/mL final; Potency, µM (highest dose often 46.1 µM), for inactives: at the highest dose activity, negative = inhibition, actives largely listed as inhibitors; hit rate 1.2% among 410,000; AID 588855; further: on the % scale 0 is the no-effect control and ±100 the full control effect; nearly all actives have a fitted effect of over 65% in size
#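 HEPG2 CAGA-GFP reporter cells (1000/well, DMEM with 1% FBS) received compounds, then recombinant TGF-beta at 500 pg/mL final for 18 hours at 37 degrees C. Per-cell GFP summed per well was normalised to unstimulated and stimulated DMSO controls before curve fitting.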
# ATXN2 expr inh – reduces ATXN2 reporter expression in HEK-293 cells; HEK-293 ATXN2-luciferase reporter, luminescence, 24 h; Potency, µM (titrated, usually from 57 µM), inactives show at the top dose activity change, negative = inhibition, usual class: inhibitors; hit rate 0.72% among 360,000; further: on the % scale 0 is the no-effect control and ±100 the full control effect; nearly all actives have a fitted effect of over 55% in size
#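 qHTS (up to 57 uM final) was run with 24 h compound exposure of reporter cells at 37 °C. Each well was multiplexed: SteadyGlo luminescence measured ATXN2-luciferase expression after a fluorogenic Gly-Phe-AFC viability readout (25 uM final).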
# The depositor's hits bear a star; i = inactive; u = inconclusive; x = not tested or not shown; [ ] = another dose, or the depositor's remark. Sampled rows, rich in hits. Any-hit rate of the full collection: about 6.1%. The call rests on the fitted dose curve; in most records, active means well fitted curve in the direction sought with a large enough effect; inconclusive means small, poorly fitted or top-dose-only effect, or another doubt; inactive means no such curve, though single readings can be large; an effect the other way counts as inactive or inconclusive. Potency means the concentration at half of the fitted maximal effect.
SMILES,RORg inh,HepG2 tox,VP16 counter,ATXN viability,TGFb inhibitor,ATXN2 expr inh
O=C(N/N=C\c1cn[nH]c1-c1ccccc1)c1ccc([N+](=O)[O-])cc1,11.2µM*,0.7%,-4.0%,i,0.8%,3.3%
CSc1cccc(NC(=O)CN2C(=O)COc3ccc(Cl)cc32)c1,x,-7.4%,x,i,-1.9%,u
CCC(=O)Nc1ccccc1-c1nc2ccccc2n(CC(=O)c2ccc(C)c(C)c2)c1=O,x,-2.2%,x,x,-4.2%,x
Cc1c(-c2n[nH]c(=S)n2-c2ccc(C(F)(F)F)cc2)nnn1-c1ccccc1,5.62µM*,11.1%,u,i,12.9%,3.6%
COc1ccc(/C=C\c2onc(C)c2S(=O)(=O)N2CCC(C(=O)Nc3ccc(C)c(F)c3)CC2)cc1,x,-15.0%,x,x,11.2µM*,x
Cc1cc(C)nc(SCC(=O)N2CCc3ccccc32)n1,x,6.9%,x,i,-0.8%,33.4%
CC(C)=NNc1nc(-c2ccccc2)c(C)s1,11.2µM*,-1.3%,-25.8%,i,3.9%,3.9%
Cc1ccc2nc(NC(=O)c3ccc(OCC4CCCO4)cc3)sc2c1 (centres undefined),4.47µM*,-18.5%,u,i,-4.7%,-44.4%
CCOc1ccc(NC(=S)NCCCN2CCN(c3ccc(OC)cc3)CC2)cc1,5.01µM*,-26.9%,u,i,-23.7%,-14.1%
Cc1onc(-c2ccccc2)c1C(=O)NNC(=S)NC(=O)/C=C/c1ccccc1,5.62µM*,-12.1%,u,i,u,u
FC(F)Oc1ccc(NC(=S)Nn2cnnc2)cc1,-24.7%,1.8%,-13.5%,i,15.8µM*,u
COCCNC(=O)C(=O)Nc1c2c(nn1-c1ccccc1)CS(=O)(=O)C2,x,-17.1%,x,i,-8.8%,10.4%
CCN(CC)c1ncnc2c1cnn2-c1cc(Cl)ccc1C,x,-9.5%,x,u,-10.2%,-18.4%
Cc1ccc(C)c(N2CCN(C(=S)Nc3ccc4nc(N5CCN(C)CC5)cc(C)c4c3)CC2)c1,11.2µM*,10µM*,u,i,u,u
COc1cc(=O)n2c(c1C(=O)N(C)Cc1nonc1C)CCN(C(=O)c1cc(C)ccc1C)CC2,x,x,x,i,x,x
COc1ccc(C(=O)Nc2nc(-c3nnn(-c4ccc(F)cc4F)c3C)ns2)cc1,x,-36.2%,x,u,u,11.2µM*
COc1ccc(C(=O)Nc2ccccc2C(=O)Nc2ccccc2)cc1,x,-20.5%,x,i,2.1%,x
Cc1ccc(C(=O)N(CCCN(C)C)c2nc3ccc(Cl)cc3s2)cc1C,10µM*,22.4µM*,17.8µM*,u,u,u
CCc1cc(C(=O)N2CCN(c3ccccn3)CC2)sc1C,-19.6%,-22.7%,-7.7%,i,-5.8%,-7.0%
COc1cc(OC)c2c(-c3ccccc3)cc(=O)oc2c1C(CCN1CCCCC1)c1ccc(N(C)C)cc1 (centres undefined),u,-69.5%,u,22.4µM*,u,u
COc1ccc(CCn2c(C)cc(C(=O)CCl)c2C)cc1OC,11.2µM*,-108.3%,20µM*,x,u,u
Cc1ccc(Sc2c(C)nn(C(=O)COc3ccccc3Br)c2C)cc1,x,0.3%,x,i,5.7%,6.7%
CCCCCCc1cc2cc(-c3cn4c(n3)sc3cc(OC)ccc34)c(=O)oc2cc1O,x,2.1%,x,x,6.5%,x
Cc1cccc(/C(N)=N/OC(=O)c2ccc(Cl)cc2Cl)c1,2µM*,-20.5%,20µM*,u,6.1%,-10.7%
COc1cc(Cl)c(C)cc1NC(=O)Cn1c2ncccc2c(=O)n1-c1ccccc1,x,2.8%,x,x,-18.6%,x
SMILES,RORg inh,HepG2 tox,VP16 counter,ATXN viability,TGFb inhibitor,ATXN2 expr inh
O=C(c1ccccc1Cl)n1nc(-c2ccco2)nc1NCc1cccs1,x,-1.7%,x,i,-24.3%,14.5%
O=C(CN1C(=O)CCc2cc(S(=O)(=O)N3CCOCC3)ccc21)NCc1ccc(F)cc1,x,-8.8%,x,i,u,2.1%
C=CCc1cccc2cc(C(=O)Nc3ccc(F)cc3)c(=O)oc12,10.0%,-1.3%,8.7%,i,0.0%,30.1%
CCOc1ccc(CCN2C(=O)C(=O)N([C@@H](Cc3ccc(O)cc3)CN3CCC[C@H]3CN3C(=O)C(=O)NC[C@@H]3Cc3ccccc3)C[C@@H]2Cc2ccc(O)cc2)cc1,x,x,x,i,x,5.5%
Cc1cc2ncn(-c3ncnc4sc(C)c(C)c34)c2cc1C,4.9%,8.9%,-28.7%,u,3.4%,-3.2%
CC1=NN(C(=O)Cc2ccc([N+](=O)[O-])cc2)C(O)(c2cccnc2)C1 (centres undefined),14.1µM*,-48.0%,-6.3%[0.365 µM],i,-1.1%,-11.6%
CC(=O)C1=C(c2ccccc2)NC(=O)NC1c1ccc(O)c(Cl)c1 (centres undefined),3.0%,-62.8%,-0.9%,i,6.2%,-3.7%
CC1=C(C(=O)Nc2ccc(F)cc2F)C2(CCN(C(C)C)CC2)OC1=O,x,1.1%,x,i,15.7%,7.2%
Cc1ccc(NC(=O)NC2CCCCC2)c(C)c1,14.1%,-3.7%,10.1%,i,-14.0%,18.1%
COc1ccccc1NC(=O)CSc1nnc(NC(=O)Nc2ccc(C)cc2)s1,x,-54.1%,x,x,5.62µM*,x
Cc1cccc(C(=O)NC(C)C(c2cccs2)N2CCOCC2)c1 (centres undefined),15.0%,1.2%,9.8%,u,20.1%,3.3%
CCOc1ccc(NC(=O)c2c(Nc3ccccc3C)sc(C(=O)c3ccccc3)c2N)cc1,x,-40.9%,x,i,u,3.2%
C=CCN1C(=O)S/C(=C/c2ccc(Sc3nc4ccccc4[nH]3)o2)C1=O,28.4%[10 µM],-36.1%,u,u,20µM*,u
CC(=O)c1sc(NC(=O)CCS(=O)(=O)c2ccc(F)cc2)nc1C,x,-97.1%,x,u,u,x
CC(=O)N1CCc2cc(S(=O)(=O)NCCC(=O)NCCc3ccc(Cl)cc3)ccc21,u,-1.3%,u,i,-11.6%,-25.7%
COc1cc(OC)c2c(-c3ccccc3)cc(=O)oc2c1C(CCN1CCCC(C)C1)c1ccc2c(c1)OCO2 (centres undefined),-27.7%,-19.5%,-15.3%,10µM*,u,u
COc1ccc(-n2ncc(C(=O)NCc3ccccc3)c2C2CCN(C(=O)OC(C)(C)C)CC2)cc1,x,-32.7%,x,x,u,x
O=S(=O)(NCC(c1ccco1)S(=O)(=O)c1cccs1)c1ccc(F)c(C(F)(F)F)c1 (centres undefined),x,-40.9%,x,x,4.47µM*,x
O=C(Cn1c(=O)c2cccn2c2ccccc21)NCc1ccccc1F,x,9.9%,x,i,0.3%,8.5%
CC(C)c1ccc(CNc2nc(NCC3CC3)nc3ccsc23)cc1,x,14.1µM*,x,x,u,u
